A number with no mark means an inactive call. Records with an inconclusive call do not appear. The source made the active and inactive calls. Unless noted, calls follow the shape of the dose curve; as a rule, active = well fitted curve in the direction sought with a large enough effect in the repeat runs; inconclusive = weak or mixed curves; inactive = no such curve, though single readings can be large; an effect the other way counts as inactive or inconclusive.

Experiment [1] can be described thus: A CellTox Green Cytotoxicity Assay to monitor cytotoxicity in HEK293 cells - 32 hour (AID 1224881). Also: nearly all actives have a fitted effect of over 40% in size. Also: potency is read from the fitted curve at half-maximal effect. The procedure, abridged: (§1)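 Seeding of HEK293 cells together with cytotoxicity dye preceded a 5 h incubation at 37 C/5% CO2. Test compounds in DMSO were then added and fluorescence monitored across 40 h.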
Experiment [2] is described as follows: A CellTox Green Cytotoxicity Assay to monitor cytotoxicity in HepG2 cells - 0 hour (AID 1224882). Also: nearly all actives have a fitted effect of over 35% in size. The procedure, abridged:
(§2)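 Nonlytic assay: viable cells exclude the dye, so fluorescence scales with cell death. HepG2 at 600 cells/well, compounds added after 5 h, signal read across 40 h.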

The nature of experiment [3]: A CellTox Green Cytotoxicity Assay to monitor cytotoxicity in HepG2 cells - 32 hour (AID 1224883). Also: nearly all actives have a fitted effect of over 50% in size. Also: potency is read from the fitted curve at half-maximal effect. The procedure, abridged:
as §2

Experiment [4] can be described thus: qHTS RealTime-Glo MT Cell Viability Assay in HepG2 cells - 16 hour (AID 1224885). Also: nearly all actives have a fitted effect of over 50% in size. The procedure, abridged: (§3)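 Cell number in HepG2 cultures estimated from NanoLuc luminescence generated by metabolic reduction of a prosubstrate by living cells. The homogeneous, nonlytic format allowed repeated reads at 0, 8, 16, 24, 32 and 40 h of compound exposure.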
The nature of experiment [5]: qHTS RealTime-Glo MT Cell Viability Assay in HEK293 cells - 8 hour (AID 1224887). Also: top concentration of the series differs between compounds; nearly all actives have a fitted effect of over 50% in size. The procedure, abridged:
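Tox21 screen in HEK293 using RealTime-Glo MT chemistry, with cells and reagent co-dispensed. Luminescence proportional to viable cell number was captured at intervals during 40 h compound exposure at 37 C.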

Experiment [6] in a line: A CellTox Green Cytotoxicity Assay to monitor cytotoxicity in HEK293 cells - 16 hour (AID 1224888). Also: nearly all actives have a fitted effect of over 35% in size. The procedure, abridged: as §1
A short description of experiment [7]: qHTS RealTime-Glo MT Cell Viability Assay in HepG2 cells - 0 hour (AID 1224889). Also: nearly all actives have a fitted effect of over 50% in size. The procedure, abridged:
as §3
(In general: In qHTS, concentration-response curves come from the screen itself.)

Experiment [8] is described as follows: qHTS assay to identify small molecule antagonists of the estrogen receptor alpha (ER-alpha) signaling pathway using the BG1 cell line in the presence of 0.1 nM 17-beta-estradiol - cell viability counter screen (AID 1259241). Also: nearly all actives have a fitted effect of over 40% in size. The procedure, abridged:
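VM7Luc4E2, 4,000 cells/well, phenol red-free medium + 10% charcoal-stripped FBS; 24 hr plating; cpd + 0.1 nM E2 final, 22 hr 37C/5% CO2; CellTiter-Fluor 30 min, fluorescence.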

Experiment [9] is described as follows: qHTS assay to identify small molecule antagonists of the androgen receptor (AR) signaling pathway using the MDA cell line in the presence of 0.5 nM R1881 - cell viability counter screen (AID 1259242). Also: nearly all actives have a fitted effect of over 45% in size. The procedure, abridged: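 R1881 at 0.5 nM final stimulated MDA-kb2 cells during 16 hr compound treatment at 37C. Cytotoxicity read: CellTiter-Fluor fluorescence after 30 min.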

The nature of experiment [10]: qHTS assay to identify small molecule HDAC inhibitors (AID 1259364). Also: potency is read from the fitted curve at half-maximal effect.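 Also: wild-type HCT-116 cells with endogenous class I/II HDAC activity; nearly all actives have a fitted effect of over 45% in size.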 As to activity change, negative = inhibition: top concentration of the series differs between compounds. The procedure, abridged:
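Relative class I and II HDAC activity is taken from the luminogenic signal in HCT-116 cells, with compound exposure 2 hr and reagent development 30 min at room temperature.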

Experiment [11] in a line: qHTS assay to identify small molecule HDAC inhibitors - cell viability counter screen (AID 1259365). Also: nearly all actives have a fitted effect of over 50% in size. Also: potency is read from the fitted curve at half-maximal effect. As to activity change, negative = cytotoxicity: series mostly up to about 92 µM. The procedure, abridged: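 Luminescence from CellTiter-Glo, developed 30min at room temperature, reports viability of wild-type HCT-116 cells treated 2hr with compounds at 37 C and 5% CO2 after overnight plating.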
A short description of experiment [12]: qHTS assay to identify small molecule agonists of the sonic hedgehog signaling (Shh) pathway - cell viability counter screen (AID 1259366). Also: nearly all actives have a fitted effect of over 50% in size. The procedure, abridged: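 Cytotoxicity counter screen run in the same wells as the Shh reporter assay. NIH/3T3 cells carrying a Gli1 response element–driven luciferase were treated with DMSO-dissolved compounds for 24hr, and live-cell protease activity was measured with CellTiter-Fluor.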

Experiment [13] can be described thus: qHTS assay to identify small molecule antagonists of the sonic hedgehog signaling (Shh) pathway - cell viability counter screen (AID 1259367). Also: nearly all actives have a fitted effect of over 55% in size. The procedure, abridged: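 After a 4 hr settling period, 3T3 Gli1-Luc cells were treated with DMSO-dissolved chemicals and conditioned medium, kept 24 hr at 37C in 5% CO2, and assayed for viability by CellTiter-Fluor fluorescence following 1 hr reagent incubation.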

A short description of experiment [14]: qHTS assay to identify small molecule agonists of the sonic hedgehog signaling (Shh) pathway (AID 1259368; calls by dose curve;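 also: NIH/3T3-derived 3T3Gli1-Luc cells carrying a stable Gli1-driven firefly luciferase reporter; series mostly up to about 92 µM; nearly all actives have a fitted effect of over 15% in size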). The procedure, abridged: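 Mouse fibroblast (NIH/3T3) reporter cells with stably integrated Gli1-Luc were treated 24 hr with compound; firefly luciferase luminescence served as the read-out.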
A short description of experiment [15]: qHTS RealTime-Glo MT Cell Viability Assay in HEK293 cells - 24 hour (AID 1224886). The procedure, abridged:
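Homogeneous bioluminescent viability format in HEK293 cells (600 cells/well). Following 5 h at 37 C/5% CO2, 23 nL compound was pintooled; the signal was measured repeatedly during 40 h incubation.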

A short description of experiment [16]: A CellTox Green Cytotoxicity Assay to monitor cytotoxicity in HepG2 cells - 8 hour (AID 1224890). Also: nearly all actives have a fitted effect of over 45% in size. The procedure, abridged: as §2
Experiment [17] concerns the target Estrogen receptor (Homo sapiens) (UniProt P03372). Put plainly: qHTS assay to identify small molecule antagonists of the estrogen receptor alpha (ER-alpha) signaling pathway using the BG1 cell line in the presence of 0.1 nM 17-beta-estradiol (AID 1259244). Also: nearly all actives have a fitted effect of over 50% in size. The procedure, abridged: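 VM7Luc4E2; 4xERE-luciferase; 0.1 nM E2 final; 22 h co-incubation, 37C; ONE-Glo luminescence after 30 min at room temperature.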

Experiment [18] is described as follows: A CellTox Green Cytotoxicity Assay to monitor cytotoxicity in HEK293 cells - 8 hour (AID 1224884). Also: nearly all actives have a fitted effect of over 35% in size. The procedure, abridged:
as §1

Experiment [19] can be described thus: qHTS assay to identify small molecule phospholipidosis (PLD) inducers (AID 1259344; active = well fitted curve in the direction sought with a large enough effect; an effect the other way counts as inactive or inconclusive). The procedure, abridged: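 HepG2 cells grown on collagen I take up LipidTOX Red while exposed to compound for 24 h; after fixation they are imaged at 20x and pit metrics are extracted.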
% is scaled to controls: 0 for no effect and ±100 for the full control effect.

Chain of Estrogen receptor (Homo sapiens) (P03372 whole entry, looked up): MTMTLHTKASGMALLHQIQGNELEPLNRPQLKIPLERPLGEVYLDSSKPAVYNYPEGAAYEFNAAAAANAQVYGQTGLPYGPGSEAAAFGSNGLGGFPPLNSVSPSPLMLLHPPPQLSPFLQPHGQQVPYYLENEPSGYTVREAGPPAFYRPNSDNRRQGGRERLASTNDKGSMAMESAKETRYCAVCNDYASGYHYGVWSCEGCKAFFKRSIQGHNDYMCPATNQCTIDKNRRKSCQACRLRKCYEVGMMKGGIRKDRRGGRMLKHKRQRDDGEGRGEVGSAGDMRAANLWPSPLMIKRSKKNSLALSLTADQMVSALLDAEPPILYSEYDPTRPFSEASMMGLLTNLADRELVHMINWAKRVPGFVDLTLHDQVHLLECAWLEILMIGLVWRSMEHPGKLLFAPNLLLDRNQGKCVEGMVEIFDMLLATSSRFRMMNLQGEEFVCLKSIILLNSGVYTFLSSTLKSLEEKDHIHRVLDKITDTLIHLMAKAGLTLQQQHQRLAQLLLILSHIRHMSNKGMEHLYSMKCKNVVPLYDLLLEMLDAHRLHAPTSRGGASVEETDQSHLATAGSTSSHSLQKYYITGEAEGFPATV

On to `CC(C)(O)c1ccc(CNC(=O)c2cccnc2Oc2ccc(F)cc2)cc1`, for which the Potency result in experiment [1], in experiment [2], in experiment [3], in [4], in experiment [5] and in experiment [6] was “inactive” throughout. For the same compound, the Potency entry in experiment [7], in [8], in experiment [9], in [10], in experiment [11] and in [12] was “inactive” throughout. In [13], the Potency entry was “inactive”. In addition, in experiment [14], the call was inactive.

`Nc1cc(C(=O)O)c(O)c(S(=O)(=O)O)c1`: the Potency entry in experiment [1], in experiment [2], in experiment [3], in experiment [4], in [15] and in experiment [5] was “inactive” in each case. Besides, the Potency result in [7], in experiment [8], in experiment [9], in experiment [10], in [11] and in [13] was “inactive” in each case. Further, in experiment [14], the result was inactive.

Turning to `COc1cc(Cl)ccc1Oc1ccc(Cl)cc1Cl`, the Potency result in experiment [1], in [2], in [3], in experiment [4], in experiment [6] and in experiment [7] was “inactive” each time. In addition, the Potency entry in experiment [16], in [8], in experiment [9], in experiment [17], in [10] and in [11] was “inactive” in each case. Besides, the Potency entry in experiment [12] and in [13] was “inactive” throughout. Also, the compound was classed as inactive in [14].

With `CC(C)Nc1ccc(NC(C)C)c2c1C(=O)c1ccccc1C2=O`, the Potency in experiment [1] is 25.5 µM (active); in [3], 9.06 µM (active); in [10], 12.7 µM (active); in experiment [11], 12.7 µM (active). Moreover, the Potency result in [2], in experiment [4], in [15], in [5], in experiment [6] and in [7] was “inactive” in each case. Besides, the Potency entry in experiment [16], in experiment [8], in experiment [9], in experiment [12] and in experiment [13] was “inactive” throughout. In addition, the compound was called inactive in [14].

As for `CC/C=C\CCOC(=O)CC`, the Potency entry in experiment [1], in experiment [2], in experiment [18], in experiment [4], in [15] and in experiment [6] was “inactive” each time. Moreover, the Potency entry in experiment [7], in experiment [16], in experiment [8], in experiment [9], in experiment [10] and in experiment [11] was “inactive” in each case. Also, the Potency entry in [12] and in experiment [13] was “inactive” throughout. For the same compound, the call in experiment [14] was inactive.

For `CC(CSC(=O)c1ccccc1)C(=O)N1C[C@@H](Sc2ccccc2)C[C@H]1C(=O)O` (stereo partly specified), the cytotoxicity increase in experiment [1] is 1.09% [at 15.8 µM]; in experiment [18], 0.0018% [at 15.8 µM]; in experiment [16], -3.03% [at 15.8 µM]. The cytotoxicity in experiment [2] was 5.13% [at 15.8 µM]. Besides, the activity change, negative = cytotoxic in experiment [4] was 2.9% [at 15.8 µM]. Moreover, the activity change, negative = cytotoxicity in experiment [15] is -5.81% [at 15.8 µM]; in [5], -4.84% [at 15.8 µM]; in experiment [7], -0.48% [at 15.8 µM]; in experiment [8], 3.73% [at 19 µM]. Moreover, the activity change in [6] is -0.144% [at 15.8 µM, stronger effect = higher value]. Moreover, the viability change, negative = cytotoxic in [9] was 5.22% [at 19 µM]; in [12], -5.51% [at 19 µM]; in experiment [13] it was 1.29% [at 19 µM]. In addition, the Potency entry in [17] and in experiment [19] was “inactive” throughout. The activity change, negative = inhibition in experiment [10] was 3.83% [at 19 µM].

For `Cc1ncc(CO)c(C=O)c1O`, the Potency result in [1], in experiment [2], in experiment [18], in [4], in experiment [15] and in [5] was “inactive” throughout. The Potency entry in experiment [6], in [7], in experiment [16], in experiment [8], in experiment [9] and in experiment [17] was “inactive” throughout. In addition, the Potency entry in [19], in experiment [10], in experiment [12] and in [13] was “inactive” in each case. In [14], the call was inactive.

For the origin of these results see PubChem BioAssay (Tox21).
